High-throughput results deposited in PubChem by National Center for Advancing Translational Sciences (NCATS).
This is a sample that favours compounds with a hit; in the whole collection about 8.9% have one here.
IMPase cell inh: qHTS Assay for Identifying the Cell-Membrane Permeable IMPase Inhibitors | 120,000 tested, under 10 active | inhibition (IP1 accumulation), % at 46.1 µM | CHO-M1 cells, IP1 accumulation, HTRF TR-FRET ratio; active = well fitted curve in the direction sought with a large enough effect in the signal ratio, not every such curve was filed as active; inconclusive = small, poorly fitted or top-dose-only effect, or a change in a side signal; inactive = no such curve, though single readings can be large or run the other way; the % refers to the signal ratio;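 also: cells stimulated with carbachol in lithium chloride buffer; plate controls were DMSO basal wells for no effect and reference inhibitor wells for full effect; higher means more IMPase inhibition seen as more IP1 and lower FRET ratio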
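CHO-M1, 2000 cells/well, cultured 16–30 h; cpd up to 46 uM; carbachol (50 uM solution, stimulation buffer w/ 50 mM LiCl, pH 7.4), 30 min 37C; IP-One TR-FRET, 10 min RT; Ex 320/Em 665, 620; Hill-fit AC50.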
ALDH1A1 inh: qHTS Assay for Inhibitors of Aldehyde Dehydrogenase 1 (ALDH1A1) | Aldehyde dehydrogenase 1A1 (Homo sapiens), P00352 | Purified ALDH1A1, NADH fluorescence, propionaldehyde substrate | Potency, µM (series often up to 75.3 µM), inactives show at the top dose activity, negative = inhibition, most hits filed as inhibitors | actives 7.3% (n = 220,000) | AID 1030, 2008; active = well fitted inhibition curve with a large enough effect, not every such curve was filed as active; inconclusive = small, poorly fitted or top-dose-only effect, or another doubt; inactive = no such curve, though single readings can be large or run the other way;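 also: potency is read from the fitted curve at half-maximal effect; plate controls were no enzyme wells and a reference inhibitor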
Target sequence (P00352 whole entry, looked up): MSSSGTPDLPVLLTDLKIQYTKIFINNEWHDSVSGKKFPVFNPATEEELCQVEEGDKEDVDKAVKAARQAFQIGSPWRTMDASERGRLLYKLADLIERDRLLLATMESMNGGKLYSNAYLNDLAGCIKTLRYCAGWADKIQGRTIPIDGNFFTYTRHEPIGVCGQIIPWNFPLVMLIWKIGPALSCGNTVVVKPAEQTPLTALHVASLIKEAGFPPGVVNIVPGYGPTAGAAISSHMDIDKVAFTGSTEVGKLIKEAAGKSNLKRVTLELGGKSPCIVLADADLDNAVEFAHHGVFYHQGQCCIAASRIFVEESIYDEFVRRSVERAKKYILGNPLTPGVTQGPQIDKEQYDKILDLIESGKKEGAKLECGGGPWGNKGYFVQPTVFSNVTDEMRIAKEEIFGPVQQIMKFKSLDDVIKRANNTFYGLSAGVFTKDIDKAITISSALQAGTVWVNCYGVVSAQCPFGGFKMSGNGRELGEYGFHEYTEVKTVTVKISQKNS
12-hLO inh: qHTS Assay for Inhibitors of 12-hLO (12-human lipoxygenase) | purified 12-hLO, xylenol orange hydroperoxide absorbance | Polyunsaturated fatty acid lipoxygenase ALOX12 (Homo sapiens), P18054 | AID 1452, 2008 | Potency, µM (titrated, usually from 57.1 µM), for inactives: top-dose activity change, negative = inhibition, actives largely listed as inhibitors | actives 0.12% (n = 150,000); also: potency is read from the fitted curve at half-maximal effect; nearly all actives have a fitted effect of over 55% in size
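150 nM 12hLO, 25 mM Hepes pH 7.0 + 0.01% Triton X-100; cpd preinc 15 min RT; 40 uM arachidonic acid, 30 min RT; Fe-XO 30 min; A573/A405 ratio as read-out.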
IMPase Li cell: qHTS Assay for Identifying the Cell-Membrane Permeable IMPase Inhibitors: Potentiation with Lithium | CHO-M1 cells, IP1 TR-FRET (IP-One), carbachol + lithium | Potency, µM (doses to about 59.4 µM), without a hit: at the top dose activity, negative = IMPase inhibition, actives largely listed as inhibitors | actives 0.35% (n = 210,000) | AID 1457, 2008;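 also: IP1 builds up when IMPase is blocked and the TR-FRET signal falls; potency is read from the fitted curve at half-maximal effect; plate controls were basal vehicle for no effect and high inhibitor control for full effect; nearly all actives have a fitted effect of over 50% in size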
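Lithium-sensitised IP1 accumulation assay; M1-expressing CHO cells treated 30 min at 37C with compound. Competitive antibody detection by time-resolved FRET followed a 10 min room-temperature lysis step.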
NPSR antagonist: qHTS Assay for Antagonists of the Neuropeptide S Receptor: cAMP Signal Transduction. Potency, µM (top dose mostly 38.3 µM), for inactives: at the highest dose activity change, negative = inhibition, hits mostly inhibitors. Q6W5P4. actives 1% (n = 220,000). CHO-NPSR cells, cAMP TR-FRET, antagonist mode; also: potency is read from the fitted curve at half-maximal effect; nearly all actives have a fitted effect of over 50% in size
HPGD inh: qHTS Assay for Inhibitors of HPGD (15-Hydroxyprostaglandin Dehydrogenase); 15-hydroxyprostaglandin dehydrogenase [NAD(+)] (Homo sapiens), P15428; purified HPGD, NADH fluorescence kinetic, PGE2 substrate; Potency, µM, for the others: at the highest dose activity change, negative = inhibition, usual class: inhibitors; actives 4.3% (n = 150,000); AID 894, 2007; active = well fitted inhibition curve with a large enough effect, not every such curve was filed as active; inconclusive = small, poorly fitted or top-dose-only effect, or another doubt; inactive = no such curve, though single readings can be large or run the other way; also: potency is read from the fitted curve at half-maximal effect
Target sequence (P15428 whole entry, looked up): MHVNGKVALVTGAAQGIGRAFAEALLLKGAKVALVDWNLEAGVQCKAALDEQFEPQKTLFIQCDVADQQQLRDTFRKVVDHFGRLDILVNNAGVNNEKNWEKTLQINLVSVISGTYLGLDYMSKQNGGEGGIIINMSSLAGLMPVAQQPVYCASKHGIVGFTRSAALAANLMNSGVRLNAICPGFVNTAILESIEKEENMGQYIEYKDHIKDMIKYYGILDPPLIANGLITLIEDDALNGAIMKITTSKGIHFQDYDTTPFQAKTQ
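NADH formation kinetics: reaction with 30 uM PGE2 and 1 mM NAD+ (final), 20 nM enzyme, Tris-HCl pH 8 with Tween 20, after 15 min compound preincubation at room temperature. Fluorescence change, last versus first of five reads.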
Starred values were filed as active, the others as inactive; [ ] = remark or other dose. Unless noted, calls follow the shape of the dose curve; as a rule, active = well fitted curve in the direction sought with a large enough effect; inconclusive = small, poorly fitted or top-dose-only effect, or another doubt; inactive = no such curve, though single readings can be large; an effect the other way counts as inactive or inconclusive. Unless noted, % is scaled to controls: 0 for no effect and ±100 for the full control effect.

Results for Cc1ccc(-c2csc(NC(=O)Cc3ccc(F)cc3)n2)o1 ?
ALDH1A1 inh: 3.5µM*; IMPase Li cell: 18%; NPSR antagonist: -23%

What do the screens show for `O=C1c2cccc3cccc(c23)N1Cc1ccc(F)cc1`?
ALDH1A1 inh: 5%; 12-hLO inh: -4%; IMPase Li cell: -16%; NPSR antagonist: -18%; HPGD inh: inconclusive

What do the screens show for `O=C(NC(=S)Nc1ccc(S(=O)(=O)N2CCCCCC2)cc1)c1cccs1`?
ALDH1A1 inh: 13µM*; 12-hLO inh: 2%; IMPase Li cell: 14%; NPSR antagonist: -24%; HPGD inh: -15%

Results for CSc1nc(/C=C2\C=Nc3ccccc32)c(O)n1C ?
ALDH1A1 inh: -5%; 12-hLO inh: -4%; IMPase Li cell: 9%; NPSR antagonist: -13%; HPGD inh: 35µM*

Results for CN(C)c1ccc(C(C#N)c2ccc(Cl)cc2)nn1 (configuration not stated) ?
ALDH1A1 inh: -7%; IMPase Li cell: 1%; NPSR antagonist: -3%

How did O=[N+]([O-])c1cccnc1N1CCC(c2cc(-c3ccc(Cl)cc3Cl)n[nH]2)CC1 do in these assays?
IMPase cell inh: 8; ALDH1A1 inh: 0%; 12-hLO inh: -15%; IMPase Li cell: 39%[38.3 µM]; NPSR antagonist: inconclusive; HPGD inh: -15%

Results for COC(=O)CCC(=O)Nc1sc2c(c1C#N)CCCC2 ?
IMPase cell inh: 7; ALDH1A1 inh: 11µM*; 12-hLO inh: -14%; NPSR antagonist: 15%[46.1 µM]

Results for COc1ccc(/C=N/NC(=O)CNC(=O)c2ccc(S(=O)(=O)N3CCOCC3)cc2)cc1OC ?
ALDH1A1 inh: inconclusive; 12-hLO inh: 4%; IMPase Li cell: 2%; NPSR antagonist: 14%; HPGD inh: -19%

What do the screens show for `Cc1cc(C)cc(OCC(=O)Nc2ccccc2C(=O)NCc2ccco2)c1`?
IMPase cell inh: 7; ALDH1A1 inh: -1%; 12-hLO inh: -1%; IMPase Li cell: 27%[38.3 µM]; NPSR antagonist: -5%[46.1 µM]; HPGD inh: -10%

Results for O=C(Nc1cc(=O)[nH]c2ncnn12)c1ccccc1F ?
ALDH1A1 inh: -5%; NPSR antagonist: 24%

Results for Clc1ccc(-c2csc(NNC3=NCCCCC3)n2)cc1 ?
IMPase cell inh: 2; ALDH1A1 inh: inconclusive; 12-hLO inh: 7%; IMPase Li cell: 7%[38.3 µM]; NPSR antagonist: -4%[46.1 µM]; HPGD inh: inconclusive

What do the screens show for `Cc1ccc(CSc2ncn(-c3ccccc3)n2)cc1`?
IMPase cell inh: 17; ALDH1A1 inh: 16µM*; 12-hLO inh: -17%; IMPase Li cell: 82%[38.3 µM]; NPSR antagonist: -17%[46.1 µM]; HPGD inh: 20µM*

Results for CCn1c(SCc2ccc([N+](=O)[O-])cc2)nnc1C(C)NC(=O)c1ccc(C)cc1 (configuration not stated) ?
IMPase cell inh: -10; ALDH1A1 inh: 12%; 12-hLO inh: 1%; IMPase Li cell: 7%; NPSR antagonist: -2%; HPGD inh: -7%

How did CCN(Cc1ccccc1)C(=O)COc1cc(=O)n(CC)c2ccccc12 do in these assays?
IMPase cell inh: -1; ALDH1A1 inh: inconclusive; 12-hLO inh: 7%; IMPase Li cell: 16%[38.3 µM]; NPSR antagonist: -11%[46.1 µM]; HPGD inh: -24%

What do the screens show for `CCc1nnc(NC(=O)c2ccc(-c3ccc(Cl)cc3)o2)s1`?
IMPase cell inh: -1; ALDH1A1 inh: inconclusive; 12-hLO inh: 1%; IMPase Li cell: inconclusive; NPSR antagonist: 4%[46.1 µM]; HPGD inh: inconclusive

Results for CCN(CC)S(=O)(=O)c1ccc(S(=O)(=O)N(Cc2ccccn2)Cc2ccco2)cc1 ?
IMPase cell inh: 9; ALDH1A1 inh: 1.8µM*; 12-hLO inh: -6%; IMPase Li cell: 38%[38.3 µM]; NPSR antagonist: -19%[46.1 µM]; HPGD inh: -10%

What do the screens show for `CCOc1ccc(OCC)c(NC(=O)C2CCN(S(=O)(=O)c3cnc[nH]3)CC2)c1`?
IMPase cell inh: 9; ALDH1A1 inh: 4%; 12-hLO inh: 3%; IMPase Li cell: 12%[38.3 µM]; NPSR antagonist: -9%[46.1 µM]; HPGD inh: -5%

How did Cc1noc(C)c1C(=O)N1CCC(CO)(Cc2ccccc2)CC1 do in these assays?
ALDH1A1 inh: 4µM*; IMPase Li cell: 25%; NPSR antagonist: -10%

What do the screens show for `CCOC(=O)C1(Cc2cccc(F)c2)CCN(Cc2ccon2)CC1`?
ALDH1A1 inh: -4%; IMPase Li cell: 7%; NPSR antagonist: 6%

Results for CCN1CCN(C(=S)NCCc2ccccc2)CC1 ?
IMPase cell inh: 6; ALDH1A1 inh: -12%; 12-hLO inh: 9%; IMPase Li cell: -18%[38.3 µM]; NPSR antagonist: -6%[46.1 µM]; HPGD inh: -2%

Results for CC1=CC(C)(C)N2C(=O)C3(C(C#N)=C(N)Oc4cc(O)ccc43)c3c(C)c(C)cc1c32 (configuration not stated) ?
IMPase cell inh: 4; ALDH1A1 inh: 6%; 12-hLO inh: -10%; IMPase Li cell: 20%[38.3 µM]; NPSR antagonist: inconclusive; HPGD inh: -3%

How did Cc1cc(C)c(C(=O)CSc2n[nH]c(-c3ccncc3)n2)c(C)c1 do in these assays?
ALDH1A1 inh: 11%; IMPase Li cell: 6%; NPSR antagonist: -19%

What do the screens show for `COC(=O)c1ccc2c(=O)[nH]c(CN3c4ccccc4CC3C)nc2c1` (configuration not stated)?
IMPase cell inh: 2; ALDH1A1 inh: 11µM*; 12-hLO inh: -15%; IMPase Li cell: -4%[38.3 µM]; NPSR antagonist: -7%[46.1 µM]; HPGD inh: -13%

Results for COC(=O)c1ccc(NC(=O)CN2C(=O)CNC2=O)cc1 ?
IMPase cell inh: -2; ALDH1A1 inh: 18µM*; 12-hLO inh: -15%; IMPase Li cell: 4%[38.3 µM]; NPSR antagonist: -10%[46.1 µM]; HPGD inh: -19%

Results for O=C(Nc1ccc2c(c1)C(=O)N(c1ccccc1)C2=O)C1CCCO1 (configuration not stated) ?
IMPase cell inh: 7; ALDH1A1 inh: 14µM*; 12-hLO inh: 9%; IMPase Li cell: -4%; NPSR antagonist: -14%[46.1 µM]; HPGD inh: -10%

How did Cc1cc(C2=NNC(=NC3CC3)SC2)c(C)n1Cc1ccco1 do in these assays?
IMPase cell inh: -3; ALDH1A1 inh: 20µM*; 12-hLO inh: -2%; IMPase Li cell: 19%; NPSR antagonist: 27%; HPGD inh: -22%
